Assay outcomes from PubChem BioAssay.
The list is not random: actives were taken first. Their share in the collection is about 17%.
TDP1 block = inhibitors of human tyrosyl-DNA phosphodiesterase TDP1; Q9NUW8; recombinant TDP1, AlphaScreen DNA substrate cleavage; Potency, µM (titrated, usually from 130 µM), usual class: inhibitors; actives 0.28% (n = 350,000); note: nearly all actives have a fitted effect of over 40% in size
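Compounds were preincubated with Tdp1 (1 nM final) for 15 min at room temperature before substrate (15 nM final) started a 5 min reaction; beads (10 ug/ml final) were then added for 10 min before AlphaScreen detection.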
ClpP mod = qHTS Assay for Activators of ClpP. ATP-dependent Clp protease proteolytic subunit (Bacillus subtilis (strain 168)), P80244. purified B. subtilis ClpP, FRET peptide cleavage, 20 min. Potency, µM (series often up to 57.5 µM). actives 1.9% (n = 340,000); active = well fitted falling curve with a large enough effect; inconclusive = small, poorly fitted or top-dose-only effect; inactive = no such curve, though single readings can be large or run the other way; note: the source files actives as falling curves though it sought activators and does not explain the sign; nearly all actives have a fitted effect of over 65% in size
Target sequence (P80244 whole entry, looked up): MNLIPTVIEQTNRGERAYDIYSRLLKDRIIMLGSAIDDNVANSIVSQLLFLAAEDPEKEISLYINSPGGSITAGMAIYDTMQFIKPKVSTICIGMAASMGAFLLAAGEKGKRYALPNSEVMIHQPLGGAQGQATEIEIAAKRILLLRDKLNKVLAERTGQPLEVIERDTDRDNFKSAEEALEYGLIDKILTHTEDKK
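FRET quenching reversal measured ClpP activation: 10 microg/mL B. subtilis ClpP at pH 8 with the FRET-FV decapeptide, read at 430 nm after 320 nm excitation. The 20-min minus 0-min signal was scaled between DMSO/no-enzyme wells and ADEP (5.8 microM final).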
DT40 TDP1 CPT = DT40-hTDP1 cell growth loss with CPT | chicken DT40 Tdp1-/-;hTDP1 cells + 20 nM CPT, ATP luminescence, 48 h | Potency, µM (series often up to 46.2 µM), hits mostly inhibitors | actives 12% (n = 420,000) | AID 686979; note: nearly all actives have a fitted effect of over 55% in size
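Chicken DT40 Tdp1-/- cells stably complemented with human TDP1 were seeded at 400 cells/well in medium containing 20 nM camptothecin, exposed to pin-transferred compounds, and grown at 37 °C for at least 48 hr. Viability was read as ATP luminescence.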
DT40 TDP1 no CPT = qHTS for Inhibitors of human tyrosyl-DNA phosphodiesterase 1 (TDP1): qHTS in cells in absence of CPT; DT40 Tdp1-/- hTDP1 cells, no CPT, ATP luminescence, 48 h; Potency, µM (highest dose often 46.2 µM), usual class: inhibitors; actives 15% (n = 420,000); AID 686978, 2013; note: nearly all actives have a fitted effect of over 55% in size
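Camptothecin absent (DMSO only). Human TDP1-complemented DT40 knockout cells, 400 cells/well, 37 °C for minimum 48 hr; ATP measured via CellTiter-Glo, 30 min dark incubation, luminescence.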
Each line names hits and unclear results; the compound was inactive in the other large screens; ! = not confirmed by another sample. Unless noted, calls come from the whole dose curve; as a rule, active = well fitted curve in the direction sought with a large enough effect; inconclusive = small, poorly fitted or top-dose-only effect, or another doubt; inactive = no such curve, though single readings can be large; an effect the other way counts as inactive or inconclusive.

N=c1c(C(=O)NCC2CCCO2)cc2c(=O)n3ccccc3nc2n1CCCO (centres undefined)	DT40 TDP1 CPT inconclusive, DT40 TDP1 no CPT inconclusive (no result: TDP1 block)
CCCCN(CC)C(=O)CSc1nc2n[nH]c(C)c2c(=N)n1-c1cccc(C)c1	DT40 TDP1 CPT 7.31µM, DT40 TDP1 no CPT 20.6µM
CCCC[C@@H]1C[C@H]1[C@@H](NC(=O)c1ccco1)c1ccc(C(=O)OC)cc1	DT40 TDP1 CPT inconclusive, DT40 TDP1 no CPT inconclusive (no result: TDP1 block)
CCCN(CCC)C(=S)NC(=O)c1ccc(Cl)cc1Cl	DT40 TDP1 CPT 18µM, DT40 TDP1 no CPT inconclusive
CN(C)C(=O)C(OC(=O)c1ccc2c(c1)CCCC2)c1ccccc1 (centres undefined)	DT40 TDP1 CPT inconclusive, DT40 TDP1 no CPT 20.6µM (no result: ClpP mod)
Nc1nc(NCc2ccc(F)cc2)c2[nH]cnc2n1	none
CC(C)C1C(=O)N(Cc2cn(CC3CCCCC3)nn2)CCS(=O)(=O)N1Cc1ccc(-c2ccc(Cl)nc2)cc1 (centres undefined)	DT40 TDP1 CPT 15µM, DT40 TDP1 no CPT 10µM (no result: TDP1 block)
CCn1c(SCC(=O)Nc2ccc(C)cc2)nc2sc3c(c2c1=O)CCN(C)C3	DT40 TDP1 CPT inconclusive, DT40 TDP1 no CPT inconclusive
COc1ccc(C(=O)CCC(=O)N2CCN(c3ccc(C)cc3)C(C)C2)cc1 (centres undefined)	DT40 TDP1 CPT inconclusive, DT40 TDP1 no CPT 23µM
CCOC(=O)c1cc2c(=O)n3ccccc3nc2n(Cc2ccco2)c1=NC(=O)c1c(F)cccc1Cl	DT40 TDP1 CPT inconclusive, DT40 TDP1 no CPT 21µM
CN(C)S(=O)(=O)c1ccc(Cl)c(NC(=O)COc2ccccc2[N+](=O)[O-])c1	DT40 TDP1 CPT inconclusive, DT40 TDP1 no CPT 3.3µM
CCOC(=O)c1ccccc1NC(=O)Cc1c(C(=O)O)n(C)c2ccccc12	none (no result: TDP1 block, ClpP mod)
Cc1ccn2cc(-c3cccc(NS(C)(=O)=O)c3)nc2c1	none (no result: ClpP mod)
CCO[C@@H]1OC(C(=O)NCc2nc3ccccc3[nH]2)=C[C@H](c2ccccc2)[C@H]1CCCO	DT40 TDP1 CPT inconclusive, DT40 TDP1 no CPT inconclusive
O=C(NCCc1c[nH]c2ccccc12)c1ccccc1O	none (no result: ClpP mod, DT40 TDP1 CPT, DT40 TDP1 no CPT)
Cc1c(C(=O)N2CCN(Cc3ccc4c(c3)OCO4)CC2)sc2ncnc(N3CCN(c4ccccc4F)CC3)c12	DT40 TDP1 CPT 18µM, DT40 TDP1 no CPT 8.2µM
O=[N+]([O-])c1ccc(Oc2ccc(S(=O)(=O)N3CCCCC3)cc2)cc1	DT40 TDP1 CPT 16µM, DT40 TDP1 no CPT 15µM
COc1ccc(NC(=O)CSc2nc(-c3ccc(OC)c(OC)c3)[nH]c2-c2ccc(C)cc2)cc1	DT40 TDP1 CPT 5.8µM, DT40 TDP1 no CPT inconclusive
COc1ccccc1NS(=O)(=O)c1cccc(NC(=O)c2cncc(Br)c2)c1	DT40 TDP1 CPT inconclusive, DT40 TDP1 no CPT 18.4µM (no result: ClpP mod)
Cc1ccc(C)c(-n2nnnc2Sc2nnnn2-c2ccccc2)c1	DT40 TDP1 CPT inconclusive, DT40 TDP1 no CPT 13µM
Cc1ccc(OCC(=O)N/N=C\c2cn(C)c3ccccc23)c([N+](=O)[O-])c1	DT40 TDP1 CPT inconclusive, DT40 TDP1 no CPT 15µM
COc1cc2[nH]c3c(N4CCN(c5ccc(Cl)cc5)CC4)ncnc3c2cc1OC	ClpP mod 25µM, DT40 TDP1 CPT 18µM, DT40 TDP1 no CPT 18µM
O=C(N/N=C\c1ccc([N+](=O)[O-])s1)c1cncc(Br)c1	DT40 TDP1 CPT 5.2µM, DT40 TDP1 no CPT 3.3µM
COc1ccc(CCNC(=O)C(=O)NCC(c2cccs2)S(=O)(=O)c2ccc(C)cc2)cc1 (centres undefined)	DT40 TDP1 CPT inconclusive, DT40 TDP1 no CPT 9.2µM
COc1ccc(C(=O)Nc2sc(C)c(-c3ccccc3)c2C#N)cc1OC	ClpP mod inconclusive, DT40 TDP1 CPT inconclusive, DT40 TDP1 no CPT 20.6µM
Cc1ccc(S(=O)(=O)C(CNC(=O)c2ccccc2F)c2cccs2)cc1 (centres undefined)	DT40 TDP1 CPT inconclusive, DT40 TDP1 no CPT 14.6µM
CC(C)Oc1ccc(S(=O)(=O)N2CCOCC2)cc1NC(=O)CSC(=S)N1CCCC1	DT40 TDP1 CPT inconclusive, DT40 TDP1 no CPT 21µM (no result: TDP1 block)
COc1ccccc1Nc1nnc(SCC(=O)NC(=O)Nc2ccc3c(c2)OCCO3)s1	DT40 TDP1 CPT inconclusive, DT40 TDP1 no CPT inconclusive
COc1ccc(CC(=O)Nc2nc3c(s2)CC(C(C)(C)C)CC3)cc1 (centres undefined)	DT40 TDP1 CPT inconclusive, DT40 TDP1 no CPT inconclusive
COc1ccc(N2CCN(C(=O)CCC(=O)c3cc(C)sc3C)CC2)cc1	DT40 TDP1 CPT inconclusive, DT40 TDP1 no CPT 16µM (no result: ClpP mod)
CCCCCCCCCC(=O)N[C@@H]1c2cc(OC)c(OC)cc2C[C@H]1OCc1ccccc1	none
CSc1nsc(SCC(=O)N2CCCc3ccccc32)n1	ClpP mod inconclusive, DT40 TDP1 CPT inconclusive, DT40 TDP1 no CPT 29µM
O=C1CCCC(=O)N1CCCCCCN1C(=O)CCCC1=O	none (no result: TDP1 block)
CC(=O)Nc1cccc(-c2ccnc3c2CC(C(=O)NC(C)C)O3)c1 (centres undefined)	DT40 TDP1 no CPT inconclusive (no result: TDP1 block)
COc1cccc(C(=O)Nc2ccccc2C(=O)OCc2cc(=O)n3c(C)csc3n2)c1	none
CC1(C)Cc2c(sc3nc(SCC(=O)NCc4ccco4)n(-c4ccccc4)c(=O)c23)CS1	none
CCOC(=O)C(=O)N=Nc1c(O)n(C)c2ccccc12	none
CC(C)(C)NC(=O)C(c1ccc(Cl)cc1)N(Cc1ccco1)C(=O)CCl (centres undefined)	DT40 TDP1 CPT 4.61µM, DT40 TDP1 no CPT 2.91µM (no result: TDP1 block)
COc1ccccc1C(=O)N(Cc1cc2cccc(C)c2nc1N1CCC(O)CC1)C1CC1	DT40 TDP1 no CPT 16µM (no result: TDP1 block, ClpP mod)
CCCCCCC(O)(c1ccc(OC)cc1)C(CN1CCOCC1)c1ccccc1 (centres undefined)	DT40 TDP1 CPT inconclusive, DT40 TDP1 no CPT inconclusive (no result: TDP1 block)
CCOc1ccc(CNC(=O)CCCn2nc(C)c3sc4ccccc4c3c2=O)cc1	DT40 TDP1 CPT inconclusive, DT40 TDP1 no CPT inconclusive
COc1ccc(N(C)C(=O)C2CCCN2S(=O)(=O)c2cccc3nsnc23)cc1 (centres undefined)	none
CCOC(=O)Nc1ccc2c(c1)N(C(=O)CCN1CCOCC1)c1ccccc1S2	DT40 TDP1 CPT inconclusive
CCOC(=O)c1cc(NC(=O)Cc2ccc(S(=O)(=O)N3CCOCC3)s2)cc(C(=O)OCC)c1	DT40 TDP1 CPT 23.1µM, DT40 TDP1 no CPT inconclusive
COc1cccc(-c2cc(C(=O)Nc3ccc(F)cc3)[nH]n2)c1	DT40 TDP1 CPT inconclusive, DT40 TDP1 no CPT 16µM
COc1ccc(CN2CCN(C(C)=O)CC2)cc1OC1CCN(C(=O)c2ccc3ccccc3n2)CC1	none (no result: TDP1 block, ClpP mod)
NC(=O)c1ccsc1NC(=O)CN1CCN(S(=O)(=O)c2ccccc2C(F)(F)F)CC1	DT40 TDP1 CPT inconclusive, DT40 TDP1 no CPT inconclusive (no result: TDP1 block)
O=C(Nc1nccs1)c1sc2cc(Cl)ccc2c1Cl	DT40 TDP1 CPT inconclusive, DT40 TDP1 no CPT inconclusive
CCc1nc2ccccc2n2c(-c3ccccc3)c3c(=O)n(C)c(=O)n(C)c3c12	DT40 TDP1 CPT 15µM, DT40 TDP1 no CPT 21µM
CC(=Cc1ccccc1)C(=O)c1ccccc1	DT40 TDP1 CPT inconclusive, DT40 TDP1 no CPT inconclusive (no result: TDP1 block)
CCOC1=C2[C@H](c3ccccc3Cl)N(S(=O)(=O)c3ccc(C)cc3)C[C@H]2C(C#N)(C#N)C(C#N)(C#N)C1	DT40 TDP1 CPT 4.61µM, DT40 TDP1 no CPT 9.2µM (no result: TDP1 block)
